Reference: article PMC4552634, “A New Set of Chemical Starting Points with Plasmodium falciparum Transmission-Blocking Potential for Antimalarial Drug Discovery” (PLoS ONE, 2015)
Screen size: about 13,000 compounds; about 3,200 (25%) showed an effect of 50% or more. Some of the results follow.

Tested on: P. falciparum stage V gametocytes
Parameters: BacTiter-Glo ATP luminescence viability of purified stage V gametocytes in 384-well plates, per cent inhibition versus DMSO
Settings: 48 h, 5 µM; inhibitor

| Compound | % Inhibition |
| --- | --- |
| Cc1ccc(-c2nc3cc(NC(=O)c4ccc([N+](=O)[O-])o4)ccc3o2)cc1Cl [TCMDC-123657] | 94.01% |
| COC(=O)c1ccc(C(=O)NCCCCN2CCC(c3ccc4c(c3OC)CCCC4)CC2)cc1-c1ccc(C(F)(F)F)cc1 [TCMDC-138705] | -64.43% |
| COc1cc(C(=O)Nc2cccc(-c3cn4cccc(C)c4n3)c2)cc(OC)c1OC [TCMDC-123644] | 23.2% |
| COc1cccc(O)c1CNCC(O)c1cccc(C(F)(F)F)c1 (stereo not shown) [TCMDC-140396] | -36.87% |
| Cn1nc(-c2ccc(CNC3CCc4ccccc43)cc2)c2cnc(NCCN3CCCC3)nc21 (stereo not shown) [TCMDC-135033] | 65.68% |
| COc1ccc(C(=O)C2CC2CN2CC=C(c3c(C)[nH]c4ccccc34)CC2)cc1 (stereo not drawn) [TCMDC-136872] | 7.556% |
| CC(C)NCc1cccc(-c2ccc(NC(=O)c3ccc(F)cc3)cc2)c1 [TCMDC-132666] | -42.89% |
| CCCc1cn2c3c(cc(C(=O)N[C@@H](Cc4ccccc4)[C@H](O)CNC4CCOCC4)cc13)N(C)S(=O)(=O)CC2 [TCMDC-135772] | 9.174% |
| COc1ccc(NC(=O)CCNc2cc(C)nc(NCc3cccc(C)c3)n2)cc1 [TCMDC-134883] | 59.29% |
| Cc1cc(NC(=O)c2cc(Br)ccc2Cl)n(-c2nc(C)c(C)c(=O)[nH]2)n1 [TCMDC-124938] | 58.54% |
| COc1cc(NCC(O)CNc2cc(OC)c3ccccc3n2)nc2ccccc12 [TCMDC-139360] | 55.11% |
| Nc1ccc(-c2ccc(NC(=O)Nc3ccccc3)cc2)cn1 [TCMDC-133409] | 8.914% |
| COc1ccc2nccc([C@@H](O)CN3CCC(NCc4cc5ccccc5nn4)CC3)c2c1 [TCMDC-140972] | -3.79% |
| N=C(N)Nc1ccc(Cc2ccc(NC(=N)N)cc2)cc1 [TCMDC-137917] | -14.93% |
| O=C(Nc1cccc(-c2cccc(-c3nc4ccc(C(F)(F)F)cc4[nH]3)c2)c1)c1ccoc1 [TCMDC-136844] | 9.594% |
| O=c1cc(NCCCNCc2cc3c(Cl)cc(Cl)cc3[nH]2)[nH]c2ccccc12 [TCMDC-139789] | 2.174% |
| O=C(Nc1cccc(OC2CCN(Cc3ccc(F)cc3)CC2)c1)c1ccc(C(F)(F)F)cc1 [TCMDC-133734] | -18.45% |
| O=[N+]([O-])c1cccc(CNCC2CCC(CNCc3cccc([N+](=O)[O-])c3)CC2)c1 (stereo not shown) [TCMDC-141176] | 8.201% |
| CCc1cn(CCCOC)c2ccc(C(=O)N[C@@H](Cc3ccccc3)[C@H](O)CNCc3cccc(C(F)(F)F)c3)cc12 [TCMDC-135241] | 4.563% |
| CC(C)C(=O)NC(c1ccc(Cl)cc1)c1ccc2cccnc2c1O (stereo not shown) [TCMDC-124343] | 44.71% |
| CCCN1CCN(CCNC(=O)c2cccc(Nc3nccc(Nc4ccc(Oc5ccccc5)cc4)n3)c2)CC1 [TCMDC-138606] | -54.96% |
| CC(CNC(=O)C(c1cc2ccccc2o1)N1CCN(C(c2ccccc2)c2ccccc2)CC1)c1ccccc1 (stereo not shown) [TCMDC-141010] | 11.08% |
| CCOC(=O)c1ccc(N2CCN(c3cc(C)ccc3C)CC2)c(NC(=O)Nc2ccc(Cl)c(Cl)c2)c1 [TCMDC-123849] | 0.9649% |
| CCN(c1cc(C)nc(Nc2ccc(Cl)cc2)n1)[C@H]1CCN(Cc2ccccc2)C1 [TCMDC-132205] | -28.73% |
| NC(=O)c1cccc(Nc2nccc(Nc3ccc(Oc4c(Cl)cccc4Cl)c(Cl)c3)n2)c1 [TCMDC-138594] | -30.34% |

| Compound | % Inhibition |
| --- | --- |
| COc1cc2c(cc1OCCN1CCC(N3CCCCC3)CC1)N(C(=O)/C=C/c1ccccc1Cl)CC2 [TCMDC-140770] | 68.26% |
| CCOC(=O)c1cn(CC)c2cc(OCc3ccccc3)ccc2c1=O [TCMDC-141680] | 0.3884% |
| Cc1ccc(O)c(-c2cc(C(=O)Nc3ccc(S(=O)(=O)N4CCCCC4)cc3)[nH]n2)c1 [TCMDC-124309] | -24.12% |
| COc1cc(C=CC(=O)NC2CCC(CN3CCC(c4c[nH]c5ccccc45)CC3)CC2)cc(OC)c1 (stereo not shown) [TCMDC-139947] | 16.96% |
| CCOc1cccc(C2c3c(oc4ccccc4c3=O)C(=O)N2CCN(CC)CC)c1 (stereo not shown) [TCMDC-124476] | -6.195% |
| CCc1c[nH]c2c(N3CCCCC3=O)cc(C(=O)N[C@@H](Cc3ccccc3)[C@H](O)CNCc3cccc(OC)c3)cc12 [TCMDC-134156] | 3.442% |
| CC(C)n1c(C(C)(C)C)cc2c3c(N)nc(N)nc3ccc21 [TCMDC-137311] | 32.82% |
| O=C(c1ccccc1)N1CCC(CN2CCOC(c3ccccc3)(c3ccccc3)C2)CC1 [TCMDC-136346] | 86.1% |
| O=C(NCC1Cc2cc(Oc3ccccc3)ccc2O1)c1ccc([N+](=O)[O-])o1 (stereo not shown) [TCMDC-124802] | 28.95% |
| CN(C)C=Nc1ccc(OCCCCCCOc2ccc(N=CN(C)C)cc2)cc1 [TCMDC-137575] | -11.04% |
| CN1CCC(c2cc3c(cc2Br)CCN3C(=O)Nc2ccc(-c3ccncc3)c(Cl)c2)CC1 [TCMDC-139228] | 3.26% |
| O=c1[nH]c2ccc3[nH]cccc3c2c1C=Nc1ccc(N2CCN(CCO)CC2)cc1 [TCMDC-138634] | -29.23% |
| Cc1ccc(C2(C)CC(C)(C)N(C(=O)COc3ccc4ccccc4c3)c3ccccc32)cc1 (stereo not drawn) [TCMDC-124089] | -65.04% |
| Cc1cccc2nc(-c3ccc(-c4ccc(CN5CCCC(N)C5)cc4)s3)[nH]c12.O=C(O)C(F)(F)F (stereo not drawn) [TCMDC-133864] | 61.01% |
| CC(C)(C)OC(=O)NCc1ccc(Nc2nnc(-c3cccc(C(=O)NCc4cc(C(F)(F)F)cc(C(F)(F)F)c4)c3)o2)cc1 [TCMDC-135229] | 97.34% |
| COc1ccc2nccc([C@@H](O)CN3CCC(NCc4nc5c(C#N)cccc5[nH]4)CC3)c2c1 [TCMDC-141116] | -34.83% |
| COc1cc(NCC(C)CNCc2cn(Cc3ccccc3)c3ccccc23)nc2ccccc12 (stereo not drawn) [TCMDC-140496] | 91.67% |
| N#Cc1ccc(NC(=NCc2cccnc2)Nc2ccc(-c3ccccc3)cc2)c(O)c1 [TCMDC-140208] | -10.63% |
| O=C(Nc1cccc(F)c1)NC1CCN(c2ccnc3cc(Cl)ccc23)C1 (stereo not drawn) [TCMDC-133655] | -21.12% |
| CCN(CC)CCN(Cc1ccc(-c2ccc(C(F)(F)F)cc2)cc1)C(=O)Cn1c(CCc2cccc(F)c2F)nc(=O)c2cc(F)c(F)cc21 [TCMDC-141089] | 67.52% |
| Fc1cccc2sc(Nc3nc(-c4ccccn4)cs3)nc12 [TCMDC-125542] | 81.67% |
| CN(C)C(=O)CC(=O)NCc1c(Cl)cccc1Cl [TCMDC-131769] | -6.865% |
| O=C(NC1CCC(CCN2CCc3ccc(-c4cnccn4)cc3CC2)CC1)c1cccc(-n2cccn2)c1 (stereo not shown) [TCMDC-140329] | 67.17% |
| O=C(NCc1ccc(Cl)c(Cl)c1)c1cc(CNC2CCNCC2)ccc1O [TCMDC-140774] | 49.2% |
